# The panel holds about 79,000 compounds, 15% with a hit somewhere; the sample as a whole holds those more often. A number with no mark means an inactive call. Calls of active or inactive are those of the source. No stated cut-off is given here; in the data, active means growth inhibition above about 70%; inactive means the rest.
# Tests used:
# [1] = NCI Yeast Anticancer Drug Screen. Data for the rad50 strain (AID 155);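 further: 0% = growth of vehicle-only cultures of the same strain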; conditions: S. cerevisiae rad50 strain growth inhibition; at 50.0 µM; hits give high values
# How it was run: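 Compounds were tested on a yeast strain with an engineered DNA damage repair alteration; the reported value is growth inhibition normalised to vehicle treatment.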
# [2] = NCI Yeast Anticancer Drug Screen. Data for the mec2-1 strain (AID 157); conditions: S. cerevisiae mec2-1 strain, at 50.0 µM, hits give high values
# How it was run: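 Mutant yeast (mec2-1) grown with compound; growth inhibition relative to vehicle control reported.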
# [3] = NCI Yeast Anticancer Drug Screen. Data for the sgs1 mgt1 strain (AID 161);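 further: 0% = growth of cultures given vehicle only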; conditions: S. cerevisiae sgs1 mgt1 strain, at 50.0 µM, hits give high values
# How it was run: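 This yeast growth screen uses a strain with defined DNA-repair lesions; compound-treated growth is compared with vehicle-treated growth.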
# [4] = NCI Yeast Anticancer Drug Screen. Data for the cln2 rad14 strain (AID 165);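 further: 0% = growth equal to vehicle treated cultures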; conditions: S. cerevisiae cln2 rad14 strain, at 50.0 µM, hits give high values
# How it was run: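 Readout is yeast growth inhibition versus vehicle-treated controls, using a strain with cln2 and rad14 alterations exposed to compound.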
# [5] = NCI Yeast Anticancer Drug Screen. Data for the bub3 strain (AID 167); conditions: S. cerevisiae bub3 mutant strain, at 50.0 µM, hits give high values
# How it was run: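 Growth of a checkpoint-deficient yeast mutant is measured after compound exposure. Values represent inhibition relative to vehicle.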
# [6] = NCI Yeast Anticancer Drug Screen. Data for the mlh1 rad18 strain (AID 175); conditions: S. cerevisiae mlh1 rad18 strain growth inhibition; at 50.0 µM; hits give high values
# How it was run: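 Genetically defined yeast (DNA repair-deficient) exposed to compounds; growth inhibition determined relative to vehicle.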
SMILES,growth inhibition [1],growth inhibition [2],growth inhibition [3],growth inhibition [4],growth inhibition [5],growth inhibition [6]
CCCCCCCCCCCCCCCCCCC1=CC(=O)c2ccccc2C1=O,16.1%,3%,25.6%,31%,8.4%,14.9%
NNC1CCN(Cc2ccccc2)CC1,2.5%,-16.8%,0.25%,22.2%,-1.9%,14.2%
O=C(Nc1ccc2c(c1)Cc1ccccc1-2)C(Cl)Cl,20.4%,1.95%,10.6%,-7.85%,42.5%,14%
O=C(O)c1c(Br)c(Br)c(Br)c(Br)c1C(=O)Nc1ccc(Cl)c(Cl)c1,-1.05%,5.15%,-0.75%,-11.1%,0%,-21%
COc1cc(CC2C(=O)NC(=O)NC2=O)ccc1OCc1ccccc1,17.8%,-7.75%,-5.1%,-19.4%,-21.4%,-47%
NC1C2CC3CC1CC(C2)O3 (stereo unspecified),-10.8%,-8.1%,-9.4%,-68.5%,7.45%,-14.3%
CC1(C)C/C(=C\c2cccc(Cl)c2)C(=O)c2ccccc21,11.8%,16.6%,-0.75%,-12.8%,-5.65%,7.4%
S=C1SCCCN1c1ccccc1,-6.35%,-4.05%,-4.9%,-14.5%,-9.6%,-20%
COC1c2ccccc2CC1(C)C (stereo unspecified),13.8%,8.8%,5.65%,-52.4%,10.3%,9.55%
C=CCN(N=O)C(=O)N(CCC)CCCC(NC(C)=O)C(=O)NCc1ccccc1 (stereo unspecified),-3.2%,-27.2%,-14.4%,22.6%,2.9%,-14.2%
Cc1cccc(C)c1NC(=O)C(Cl)Cl,-2.9%,-0.6%,-3.9%,5.05%,-12%,-0.15%
Cc1ccc(P(=O)(O)O)cc1C,-18.2%,-7.3%,0.3%,-2.1%,-7.75%,-10.4%
OCc1ccccc1CN1CCCC1,8.65%,1.15%,17.8%,-40.1%,8.1%,-14.3%
S=C1NC(/C=C/c2ccccc2)Nc2ccccc21 (stereo unspecified),62.2%,79.1% (active),73% (active),81.8% (active),27.6%,88.2% (active)
NC(=O)CS(=O)Cc1cccc(Br)c1 (stereo unspecified),-13.9%,-11.2%,-17.6%,7.35%,-1.5%,6.5%
CN(CCC(=O)O)S(=O)(=O)c1ccccc1,-13.1%,-17.2%,-10.6%,-9.1%,-46.4%,-3.8%
COC(=O)C1=C(C(=O)OC)C(C)(C)N=N1,14.2%,6.65%,12.7%,-1.65%,16.1%,3.45%
Cc1cc(OCCOc2ccc(N)cc2)ccc1N1C(N)=NC(N)=NC1(C)C,-1.5%,12.7%,6.65%,83.2% (active),1.45%,-3%
c1ccc2n[nH]nc2c1,19.1%,-10.9%,7.3%,2.2%,-4.8%,16.9%
CC(=O)OCC(OC(C)=O)C1OC2OC(C)(C)OC2C1OS(C)(=O)=O (stereo unspecified),15.2%,10.3%,17.6%,-27.6%,28.6%,4.95%
CCCCC(O)(CCCC)CC(C)C,8.4%,19.5%,-2.4%,-19.9%,-16.7%,5.85%

SMILES,growth inhibition [1],growth inhibition [2],growth inhibition [3],growth inhibition [4],growth inhibition [5],growth inhibition [6]
N#Cc1c(-c2ccccc2)[nH]c2ccc(Cl)cc2c1=O,6.6%,-30.5%,-21.7%,-7.8%,-9.75%,-28.1%
C/C(=N\NC(N)=S)c1ccc(C)cc1C,45.4%,-3.75%,57%,25.9%,7.55%,59.5%
CN1CCN(CCNNCCN2CCCC(O)C2)CC1 (stereo unspecified),3.2%,-1.65%,-5.15%,-6.05%,-7.25%,10.7%
CC(C)N(C(=O)C12C3C4C5C3C1(C(=O)N(C(C)C)C(C)C)C5(C#N)C42)C(C)C (stereo unspecified),22.6%,3.65%,5.6%,13.7%,13.4%,4.2%
Cc1c(-c2nc3ccccc3[nH]2)c(=O)n(-c2ccccc2)n1C,-70.2%,-38.1%,-24.1%,7.25%,-10.4%,-38.9%
CCCCCC(O)(CCCC)CCCC,-0.45%,-5.6%,-14.3%,-12.6%,-0.55%,-1.15%
O=C1Sc2ccccc2Cn2cccc21,-1.7%,13%,13.3%,-19.6%,-6.3%,8.7%
CC#CC#C/C=C1/C=CC2(CC=CO2)O1 (stereo unspecified),1.55%,7.95%,9.85%,12.3%,25.3%,29.6%
C=C(C)c1nc(C#N)c(N)o1,33%,5.6%,-13.4%,4.5%,-37.8%,-33.4%
CCCCC(CC)COC(=O)C(C)CCC (stereo unspecified),4.65%,-1.1%,-2.4%,-27.7%,17.9%,5%
CC(CC#N)NC(=O)C1CCC(N)=N1 (stereo unspecified),-14.3%,-18.2%,-8.95%,1.4%,-7.35%,-9.9%
C[CH2][Sn]([CH2]C)([O][P+](=O)C[Si](C)(C)c1ccccc1)[O][P+](=O)C[Si](C)(C)c1ccccc1 (stereo unspecified),3.8%,29.6%,12.7%,-3.55%,-3.35%,17.9%
CSc1nc(SC)c2c(C(N)=S)[nH]nc2n1,23.3%,20.9%,47%,19.7%,18.6%,23.6%
O=C(O)c1cccc(C(=O)O)c1S(=O)Cc1ccccc1 (stereo unspecified),3.45%,-15.1%,1.2%,-0.15%,-17.1%,17.9%
CCCCCCCCCCCCCCCC(=O)Oc1ccc(C(=S)N2CCOCC2)cc1,20.8%,1.25%,2.4%,2.9%,5.05%,13.9%
CN1N=C(c2ccccc2)C(C(c2ccccc2[N+](=O)[O-])C2C(=O)N(C)N=C2c2ccccc2)C1=O (stereo unspecified),46.8%,34.6%,8.5%,3.4%,-3.4%,-2.1%
Cc1cccc(-c2c3ccccc3cc3ccccc23)c1,6.35%,14.2%,7.55%,-3.1%,2.35%,11.6%
Cc1cc2c(cc1C)C(=O)c1ccccc1C2=O,-29.3%,-36.1%,-15.1%,-6.7%,-30.7%,-21.8%
c1ccc(C2=Nc3ccccc3-c3ccccc3N2)cc1,-2.95%,-1.35%,-6.05%,-28.4%,-4.75%,-8.05%
c1ccc(-c2nc3ccccc3o2)cc1,31.3%,21.4%,26.9%,4.25%,27.4%,37.4%
